# Experimental data published in the supplement of paper PMC12669032.
# A number with no mark means an inactive call.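 Rule for the calls: active = AUC reduced over 20% with Padj below 0.05 in at least 2 of 3 replicates; inactive = otherwise.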
# Experiments:
# Test in all cases: growth AUC relative to DMSO control (median of replicates) (fraction); higher = more growth (less inhibition), active = hit call of the paper
# Conditions in all cases: 20 µM; 24 h
# Akkermansia muciniphila = system: Akkermansia muciniphila
# In short: (§1)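 In round-bottom 96-well plates sealed with pierced gas-permeable seals, gut bacterial monocultures in mGAM were grown anaerobically at 37 °C from OD600 0.05 with 20 µM compound (1% DMSO). OD600 readings were taken hourly for 24 h, and the minimum OD was set to 0. Area under the growth curve was then normalised to the plate median of solvent-only wells, or to row and column medians on the industrial chemical plate. The value given is the median of three biological replicates grown on separate days.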
# Bacteroides caccae = system: Bacteroides caccae
# In short: as §1
# Bacteroides clarus = system: Bacteroides clarus
# In short: as §1
# Bacteroides dorei = system: Bacteroides dorei
# In short: as §1
# Bacteroides stercoris = system: Bacteroides stercoris
# In short: as §1
# [1] = system: Bacteroides thetaiotaomicron
# In short: as §1
# Bacteroides uniformis = system: Bacteroides uniformis
# In short: as §1
# [2] = system: Bifidobacterium longum subsp. longum
# In short: as §1
# Clostridium difficile = system: Clostridium difficile
# In short: as §1
# Collinsella aerofaciens = system: Collinsella aerofaciens
# In short: as §1
# Coprococcus comes = system: Coprococcus comes
# In short: as §1
# Escherichia coli ED1a = system: Escherichia coli ED1a
# In short: as §1
# Escherichia coli IAI1 = system: Escherichia coli IAI1
# In short: as §1
# Eubacterium rectale = system: Eubacterium rectale
# In short: as §1
# [3] = system: Fusobacterium nucleatum subsp. animalis
# In short: as §1
# Lactobacillus gasseri = system: Lactobacillus gasseri
# In short: as §1
# Lactobacillus paracasei = system: Lactobacillus paracasei
# In short: as §1
# Odoribacter splanchnicus = system: Odoribacter splanchnicus
# In short: as §1
# [4] = system: Parabacteroides distasonis
# In short: as §1
# Parabacteroides merdae = system: Parabacteroides merdae
# In short: as §1
Compound,growth AUC (Akkermansia muciniphila),growth AUC (Bacteroides caccae),growth AUC (Bacteroides clarus),growth AUC (Bacteroides dorei),growth AUC (Bacteroides stercoris),growth AUC [1],growth AUC (Bacteroides uniformis),growth AUC [2],growth AUC (Clostridium difficile),growth AUC (Collinsella aerofaciens),growth AUC (Coprococcus comes),growth AUC (Escherichia coli ED1a),growth AUC (Escherichia coli IAI1),growth AUC (Eubacterium rectale),growth AUC [3],growth AUC (Lactobacillus gasseri),growth AUC (Lactobacillus paracasei),growth AUC (Odoribacter splanchnicus),growth AUC [4],growth AUC (Parabacteroides merdae)
CCCOc1nc2ccc(I)cc2c(=O)n1CCC,0.956,0.995,0.896,1.01,0.905,0.936,0.95,0.937,0.964,0.952,1.04,0.991,0.974,0.996,0.973,0.833,0.976,1.05,0.647 (active),0.923
CN(C(=O)NC(C)(C)c1ccccc1)c1ccccc1,0.911,1.04,0.999,0.988,0.824,1.01,1.03,0.916,1.04,0.969,1.01,1.01,0.974,0.981,0.909,1.01,0.951,1.1,0.952,1
COC1CCC2(CC1)NC(=O)C(O)(c1cc(C)ccc1C)C2=O (stereo not given),1,0.984,1.02,1.03,1.15,1.01,1.02,1.05,1.02,0.981,1.03,1.01,1.02,1.1,1.16,1.02,1.06,1.06,1.02,1.06
O=C(O)CNC(=O)c1cnccc1C(F)(F)F,1.02,1,1.02,0.976,1.07,0.99,1.02,1.06,0.924,0.989,0.96,1.03,1.02,1.01,1.14,0.903,1.11,1.02,1.03,0.992
c1ccc2[nH]c(-c3cscn3)nc2c1,0.73,0.997,1.01,0.973,0.947,0.974,1.02,0.976,0.985,0.985,0.96,1.01,0.989,0.878,0.97,1,0.991,0.962,0.974,0.972
COC(=O)C(C)Oc1cc(Cl)c(Cl)cc1Cl (stereo not given),0.978,0.982,1,1.04,1.22,0.982,0.978,1.03,1.03,0.982,1,0.985,1.05,0.975,1.03,1.12,0.883,0.927,0.994,0.974
Br[C@@H]1CC[C@H](Br)[C@H](Br)CC[C@@H](Br)[C@@H](Br)CC[C@H]1Br,1,1.01,0.901,0.999,0.528 (active),1.01,1.01,0.919,1.02,1,1.05,0.985,1,0.773 (active),0.974,0.789,0.976,1.08,0.232 (active),0.351 (active)
C#CCN(C)c1c(C#N)cnn1-c1nn2c(c1Cl)CCCC2,0.903,0.935,0.931,0.987,0.851,0.933,0.914,0.995,1,1.02,0.998,0.999,1.02,1.07,0.972,1.05,1.05,1.05,0.98,1.01
CC(C)(NC(=O)NCc1ccccc1Cl)c1ccccc1,1.12,1,1.03,0.925,0.951,1.02,0.983,1.08,1.01,0.96,1.02,1.04,1.03,1.03,1.02,0.978,0.986,1.05,1.02,0.994
C[S+](C)CCC(=O)O.[Cl-],0.964,1.03,0.974,1.04,0.974,1,1.01,1.01,1.01,0.986,0.97,0.985,1.01,0.923,0.939,1.08,1.01,0.979,0.959,1.02
CC(C)C1C2CCC1c1c(NC(=O)c3cn(C)nc3C(F)F)cccc12 (stereo not given),0.967,0.88,0.85,0.965,0.902,0.906,0.912,0.912,0.962,0.969,0.966,1,0.957,0.971,0.906,0.702,0.965,0.758,0.533 (active),0.862
CCOC(=O)Cn1c(=O)sc2cccc(Cl)c21,0.779,0.987,0.979,0.97,1,0.999,0.957,1.04,0.997,0.936,0.959,1.01,0.957,0.996,0.994,1.04,0.993,0.979,1.07,0.98
CCOCCOC(=O)C(C)Oc1ccc(Oc2ncc(C(F)(F)F)cc2Cl)cc1 (stereo not given),1.02,0.955,0.968,0.948,0.903,0.998,0.903,1.01,1.01,1.03,0.989,0.996,0.986,1.05,1.05,0.952,1.02,1.07,0.859,0.991
Oc1ccccc1O,0.968,1.02,1.03,1,1,1.03,1.04,0.911,1.01,1.01,0.993,0.994,1.01,1,1.01,1,0.995,1.08,1.02,1
Cc1cccc(C)c1N(CC(=O)O)C(=O)CS(=O)(=O)[O-].[Na+],0.891,1.01,0.939,0.998,0.888,1.01,1,0.938,1.05,0.973,0.996,0.973,0.946,0.847,0.941,0.987,0.928,1.01,0.965,0.997
Cc1cc(C)cc(O)c1,0.865,1.04,0.983,1.01,1,1.01,1,0.906,1.03,1.02,1.02,0.953,0.984,0.95,0.923,1.01,0.958,0.988,1.01,0.988
